# Experimental data reported in ChEMBL document CHEMBL1201862, “PubChem BioAssay data set” (2004).
# Potency and affinity values are given separately. Only a part of the results of these assays is listed, not drawn at random.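 96-well plates; 48 h exposure; 5 concentrations. Endpoints by linear interpolation between flanking doses. Not reached: highest tested concentration assigned. GI50 = concentration required for 50% inhibition of growth.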
# Tests used:
# Test in all cases: NCI tumour cell line growth inhibition, 48 h
# DLD-1 = test system: DLD-1
# HOP-18 = test system: HOP-18
# KM-20L2 = test system: KM-20L2
# LXFL 529 = test system: LXFL 529
# RXF 631 = test system: RXF 631
# XF498 = test system: XF498
# DMS-273 = test system: DMS-273
# SNB-78 = test system: SNB-78
substance,measurement,setting,value
"[Bis(aminomethyl)tetramethylenesilane]tetrachloropaltinum(IV), CHEMBL2146189",GI50,DLD-1,11.8 µM
same,GI50,HOP-18,24.3 µM
same,GI50,KM-20L2,2.99 µM
same,GI50,LXFL 529,12.2 µM
same,GI50,RXF 631,7.26 µM
same,GI50,XF498,3.56 µM
"[Bis(aminomethyl)tetramethylenesilane]dichloropaltinum(II), CHEMBL2146205",GI50,DLD-1,39.1 µM
same,GI50,DMS-273,14.6 µM
same,GI50,HOP-18,43.5 µM
same,GI50,KM-20L2,24.4 µM
same,GI50,LXFL 529,27.4 µM
same,GI50,RXF 631,49.3 µM
same,GI50,XF498,28 µM
"[Bis(aminomethyl)dimethylsilane]tetrachloroplatinum(IV), CHEMBL2146190",GI50,DLD-1,12.8 µM
same,GI50,DMS-273,1.02 µM
same,GI50,KM-20L2,3.58 µM
same,GI50,LXFL 529,14.2 µM
same,GI50,RXF 631,34.9 µM
same,GI50,SNB-78,3.22 µM
same,GI50,XF498,2.9 µM
"[Bis(aminomethyl)pentamethylenesilane]tetrachloropaltinum(IV), CHEMBL2146204",GI50,DLD-1,4.58 µM
same,GI50,HOP-18,42.6 µM
same,GI50,KM-20L2,3.14 µM
same,GI50,LXFL 529,4.97 µM
same,GI50,RXF 631,4.63 µM
same,GI50,XF498,2.86 µM
"mu-(1,7-nanodiamine-N,N')bis-(cis-aminedichloroplatimum (II)), CHEMBL2146215",GI50,DLD-1,36.2 µM
same,GI50,DMS-273,4.54 µM
same,GI50,HOP-18,84.1 µM
same,GI50,KM-20L2,35.9 µM
same,GI50,LXFL 529,46.2 µM
same,GI50,RXF 631,47.2 µM
same,GI50,SNB-78,48.8 µM
"CISPLATIN, CHEMBL11359",GI50,DLD-1,6.03 µM
same,GI50,HOP-18,7.71 µM
same,GI50,KM-20L2,7.48 µM
same,GI50,LXFL 529,4.83 µM
same,GI50,SNB-78,1.49 µM
"cis-Bis[[(trimethylsilyl)methyl]amino]tetrachloroplatinum(IV), CHEMBL2146191",GI50,DMS-273,12.1 µM
same,GI50,LXFL 529,2.15 µM
same,GI50,RXF 631,3.41 µM
same,GI50,SNB-78,7.36 µM
same,GI50,XF498,11 µM
"[Bis(aminomethyl)dimethylsilane]dichloroplatinum (II), CHEMBL2146201",GI50,DMS-273,5.62 µM
same,GI50,LXFL 529,44.2 µM
same,GI50,RXF 631,> 100 µM
same,GI50,SNB-78,16.7 µM
same,GI50,XF498,17.2 µM
"[Bis(aminomethyl)diethylsilane]tetrachloroplatinum(IV), CHEMBL2146203",GI50,DLD-1,8.65 µM
same,GI50,HOP-18,13 µM
same,GI50,KM-20L2,1.45 µM
same,GI50,LXFL 529,4.34 µM
same,GI50,RXF 631,4.21 µM
same,GI50,XF498,2.77 µM
"[Bis(aminomethyl)ethylmethylsilane]tetrachloroplatinum(IV), CHEMBL2146192",GI50,DMS-273,0.587 µM
same,GI50,LXFL 529,6.22 µM
same,GI50,RXF 631,14.3 µM
same,GI50,SNB-78,3.35 µM
same,GI50,XF498,4.22 µM
"[Bis(aminomethyl)pentamethylenesilane]dichloropaltinum(II), CHEMBL2146202",GI50,DLD-1,31.1 µM
same,GI50,HOP-18,37.7 µM
same,GI50,KM-20L2,12.2 µM
same,GI50,LXFL 529,12.9 µM
same,GI50,RXF 631,18.4 µM
same,GI50,XF498,11.5 µM
